{"source": "PubChem BioAssay (EPA / NIEHS)", "note": "Records with an inconclusive call do not appear. Active and inactive are the calls of the source. How the source made its calls: active means hit-call score of the fitted dose curve at least 0.9, where 1 is the maximum; inconclusive means response in the unintended direction; inactive means score below 0.9.", "data": [{"assay": "CCTE_Simmons_MITO_viability: CellTiter-Glo Viability Assessment for CCTE's HepG2 Seahorse XF Respirometric Screening Assay [post-hoc], Simmons Lab (AID 2284007);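 on AC50: cells exposed to chemical for 90 min before the ATP read; actives lower ATP signal relative to DMSO baseline meaning reduced viability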", "experimental": "CCTE_Simmons_MITO is cell-based, respirometric assay using HepG2 cells and a Seahorse XF Analyzer to measure oxygen consumption rates over four temporal phases spanning a total of 72 minutes: pre-injection (pre-treatment), basal (following test compound injection), maximal (following FCCP uncoupler injection), and inhibited (following rotenone/antimycin A injection)CCTE_Simmons_MITO_viability is one of 4 assay components measured from the CCTE_Simmons_MITO assay. It is designed to make measurements of ATP content, a form of viability reporter, as detected with bioluminescence signals by Luciferase-coupled ATP quantitation technology. Data from the assay component CCTE_Simmons_MITO_viability was analyzed at the endpoint, CCTE_Simmons_MITO_viability, in the positive analysis fitting direction relative to DMSO as the negative control and baseline of activity. Using a type of viability reporter, measures of ATP content for loss-of-signal activity can be used to understand the viability. To generalize the intended target to other relatable targets, this assay endpoint is annotated to the cell cycle intended target family, where the subfamily is cytotoxicity.\nTest chemicals were administered as a titrated series of 7 concentrations from 125 nM up to 100 uM [final] for 90 minutes prior to single endpoint detection. Three biological replicates of technical singles were run for every chemical concentration tested. Dimethylsulfoxide [DMSO] was used as the vehicle control. Dichlone [DCNQ] was used as the positive control and was administered as a titrated series of 8 concentrations from 10 nM up to 100 uM [final].", "values": [{"smiles": "Fc1ccccc1[C@@H](F)COC1CCC(Nc2ncnc3[nH]ncc23)CC1", "note": "(stereo not given in full)", "outcome": "inactive"}, {"smiles": "CC(C)c1cccc(C(C)C)c1N1C(=O)c2ccc(O)cc2C1=O", "outcome": "inactive"}, {"smiles": "Cc1c(-c2cccnc2)c2ccccc2n1CCCCC(=O)O", "outcome": "inactive"}, {"smiles": "CC(C)CC(C)(O)C#CC(C)(O)CC(C)C", "note": "(stereo not given)", "outcome": "inactive"}, {"smiles": "O=C(O)c1cccc(N(Cc2cccnc2)c2ccc(OC(F)F)c(OC(F)F)c2)c1", "AC50": "10.7 µM (active)"}, {"smiles": "Cc1[nH]cnc1C[C@H]1CCc2c(C)c3ccccc3n2C1=O", "outcome": "inactive"}, {"smiles": "Nc1cccc(N)c1", "outcome": "inactive"}, {"smiles": "Cc1ccc(N)cc1O", "outcome": "inactive"}, {"smiles": "Cn1c(=O)cc(Oc2ccc(F)cc2F)c2cnc(NCC(C)(C)O)nc21", "outcome": "inactive"}, {"smiles": "C=CCCCCCCCCC(=O)O", "outcome": "inactive"}]}]}
